Laboratory results taken from the supplement of paper PMC3334620.
Over roughly 33,000 sequences, “E-score (-0.5 to 0.5)” has its median near -0.012; the highest 2% begin near 0.27. What follows is part of a selection rich in the highest values, with near analogues and random picks from the rest.

Biological target: T1, Vhr1 (UniProt P40522)
T1 sequence: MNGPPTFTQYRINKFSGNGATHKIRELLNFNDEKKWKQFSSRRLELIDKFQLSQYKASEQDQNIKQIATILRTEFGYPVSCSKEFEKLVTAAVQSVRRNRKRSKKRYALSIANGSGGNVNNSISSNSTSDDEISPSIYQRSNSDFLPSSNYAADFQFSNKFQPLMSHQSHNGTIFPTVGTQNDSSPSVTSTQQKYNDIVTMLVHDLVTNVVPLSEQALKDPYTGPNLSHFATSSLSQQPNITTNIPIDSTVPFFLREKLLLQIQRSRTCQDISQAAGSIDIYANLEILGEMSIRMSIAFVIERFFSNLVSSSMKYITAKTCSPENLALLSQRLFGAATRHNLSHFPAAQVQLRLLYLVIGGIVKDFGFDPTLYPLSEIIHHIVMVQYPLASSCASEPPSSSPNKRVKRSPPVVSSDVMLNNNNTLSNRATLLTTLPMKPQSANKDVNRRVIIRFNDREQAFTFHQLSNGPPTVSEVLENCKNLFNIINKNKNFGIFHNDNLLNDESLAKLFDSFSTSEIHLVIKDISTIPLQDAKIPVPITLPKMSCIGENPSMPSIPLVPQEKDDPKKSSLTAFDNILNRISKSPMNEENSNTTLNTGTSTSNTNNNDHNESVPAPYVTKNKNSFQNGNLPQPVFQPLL
Assay: PBM E-score (8-mer binding enrichment) (E-score (-0.5 to 0.5)); higher = stronger / more preferred TF binding
Conditions: protein concentration: 200 nM; construct: GST-full length
Procedure: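 Universal 'all 10-mer' protein binding microarrays (Agilent AMADID 015681) probed with GST-tagged S. cerevisiae TFs (full-length or DBD) made by in vitro transcription/translation (PURExpress), about 100-200 nM. Bound TF was detected with fluorescent anti-GST. Each ungapped 8-mer (which stands for itself and its reverse complement) is scored by the PBM enrichment score (E-score), a modified Wilcoxon-Mann-Whitney statistic from -0.5 to +0.5, computed with the Universal PBM Analysis Suite. Scale: above 0.35 generally sequence-specific binding.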

| Sequence | PBM E-score |
| --- | --- |
| GCTAGTCC | -0.158 |
| TACTCCTA | 0.123 |
| AATTAGTA | 0.146 |
| CCCACCCG | 0.382 |
| CCCCCTCG | -0.242 |
| GCGTGTAA | -0.0131 |
| ATACTATC | 0.128 |
| ATCTCATC | 0.0646 |
| ACACATAC | 0.29 |
| GACGACTC | 0.358 |
| CGTGATCC | -0.0765 |
| ACTGACAC | 0.0369 |
| GAGTACCA | 0.172 |
| AGTCACAC | 0.415 |
| CCACACAC | 0.143 |
| CGGATCTA | -0.0646 |
| GTCACCGA | 0.256 |
| GCTCATCC | 0.0555 |
| CAAAGTTC | -0.0789 |
| CCCGCCCC | 0.329 |
| CCGTCATC | -0.0774 |
| CCCCATGA | 0.0682 |
| ACCGCCCT | -0.0373 |
| TACGTTGA | 0.0682 |
| CATGTATA | 0.28 |

| Sequence | PBM E-score |
| --- | --- |
| ATTTTGGG | -0.177 |
| AAGACTCC | 0.158 |
| GCTGAGCC | 0.28 |
| CAAGAGTC | 0.296 |
| CGAGTCTA | -0.0817 |
| ATACATAC | 0.293 |
| ACCGCCAC | 0.0902 |
| CACAGTCA | 0.244 |
| AGCCTGAC | -0.0744 |
| ACTCCGAG | 0.357 |
| ATCGCAAT | 0.157 |
| ATACTCAC | 0.17 |
| ACACAGCA | 0.286 |
| CGCTCCCC | -0.16 |
| TCTTTCCA | -0.157 |
| CATACATA | 0.238 |
| ACGTCCAG | -0.147 |
| GTGATTTA | 0.321 |
| CCCGAGTC | 0.387 |
| GGGCTGGA | -0.0152 |
| TCTAGAAA | -0.272 |
| CGTGGGGA | 0.0323 |
| AGTCATAA | 0.344 |
| GTGACTTA | 0.259 |
| GTCATCGA | 0.205 |

| Sequence | PBM E-score |
| --- | --- |
| ACAGTTCC | -0.00019 |
| ACATCGCG | 0.183 |
| CGTAATCC | -0.104 |
| GGTAGCGA | -0.0248 |
| GAGACTTA | -0.164 |
| AATCAACA | 0.303 |
| ACCAGCGT | 0.0656 |
| AAGTCAAG | -0.156 |
| AAGAGTGG | -0.0723 |
| AGTGTGAT | 0.296 |
| AGTCAGGC | 0.404 |
| AGAGGTAT | 0.144 |
| AAGACTCT | 0.209 |
| CAGTCACC | 0.307 |
| CATGAGCC | 0.159 |
| AAGCTTCC | -0.37 |
| CATATCAG | -0.0382 |
| CCTGTGCA | -0.0814 |
| CTTAACCC | -0.213 |
| GAGTAACA | 0.286 |
| AACACACC | 0.27 |
| CGCGTACG | 0.0931 |
| AAGATTCG | 0.0242 |
| ACTTGGCG | 0.0405 |
| GCCTTCAC | -0.0812 |

| Sequence | PBM E-score |
| --- | --- |
| CCATATGA | 0.176 |
| AAGAAAGT | -0.0406 |
| AGACCTTA | 0.0612 |
| CCTTGAGA | -0.0758 |
| ATTCACAG | -0.0154 |
| ACAGGGAC | -0.138 |
| CAAGTTCC | -0.216 |
| CCCAGCAG | 0.0474 |
| CAGTTGCG | 0.107 |
| CATGAGTA | 0.225 |
| AAATCACA | 0.0215 |
| AAGCTGCA | -0.00033 |
| TAGAATCA | 0.185 |
| ATTGATTG | 0.0691 |
| GTGGGTAA | 0.138 |
| CTCATGAG | 0.0895 |
| ATCAATGC | 0.0623 |
| CAGTCGGA | 0.0502 |
| ACACAGCG | 0.312 |
| AACTCGCA | -0.0141 |
| CCAATCAC | 0.179 |
| AAGAGGTA | 0.0122 |
| CCCATGAG | 0.227 |
| ATAGTCAA | 0.165 |
| GCTGGCGA | -0.0575 |

| Sequence | PBM E-score |
| --- | --- |
| AAGAGGGT | -0.255 |
| AGAGCGCC | -0.134 |
| ATGATATC | 0.0491 |
| CTTAATCA | 0.214 |
| ACATATCG | 0.191 |
| AGTCTAAG | -0.0818 |
| ACTGGGGA | -0.0871 |
| ATTACTCG | 0.198 |
| GCAATGAC | 0.103 |
| GGTCTGAC | 0.226 |
| ATGATTGA | 0.344 |
| ACGGGAGG | -0.13 |
| GGTGACTA | 0.44 |
| TGACAGCA | 0.127 |
| ATGGCTCG | 0.231 |
| ACACTCAG | -0.0414 |
| GTCATGTA | 0.141 |
| ACACGGAA | -0.0284 |
| GTTGCCTA | -0.162 |
| CCACCTCG | -0.085 |
| ATATATAT | 0.324 |
| GACGACGC | -0.049 |
| GCAGAACA | 0.091 |
| ACGTCCAT | -0.123 |
| ACGAGTCC | 0.0781 |

| Sequence | PBM E-score |
| --- | --- |
| ACGGACTC | -0.0189 |
| AACAGACT | 0.0598 |
| GCACAGCA | 0.128 |
| CACTCAGA | 0.12 |
| ACGAACCA | 0.273 |
| CCCGCCCA | 0.301 |
| AGCAAATA | -0.0751 |
| CAATCGTA | -0.029 |
| GATTGGCA | -0.056 |
| ACAGTATC | -0.14 |
| TCCCACCA | -0.112 |
| CTCATGAA | 0.0223 |
| ACAAATCG | 0.0133 |
| ACGAGTCG | 0.322 |
| ACTCATAT | 0.229 |
| ATTAGTCG | 0.279 |
| ATCTTAGG | -0.132 |
| ATCTAAAA | 0.0219 |
| CTCCCCGC | 0.325 |
| CAACTCCG | -0.0132 |
| CAAATTGA | -0.124 |
| GGCGAAGA | -0.152 |
| GCCGGCCA | -0.136 |
| AGTGTGAC | 0.209 |
| AATCACTA | 0.267 |

| Sequence | PBM E-score |
| --- | --- |
| GATAATCC | -0.112 |
| ATAGGCCG | -0.229 |
| AACTCCTC | -0.268 |
| ACGCGCGC | 0.107 |
| CACGGTGG | 0.273 |
| CCTTAGAC | -0.16 |
| GCAATCAC | 0.159 |
| AACCAGAC | -0.00075 |
| CAAGACTC | 0.295 |
| ATGATGAC | 0.303 |
| ACCCAGGA | -0.00244 |
| ACTCATAC | 0.284 |
| ATAGTCGC | 0.243 |
| AGATCGAC | -0.0907 |
| ATGACTAA | 0.42 |
| TACTCGGA | 0.126 |
| AGTCGCGC | 0.374 |
| CAGTCATG | 0.406 |
| GCTACTCA | 0.271 |
| GCCACCCC | -0.0413 |
| CACATGAA | 0.0563 |
| AAACCAGT | 0.0233 |
| CTGACCCA | 0.0712 |
| CTGTGTGA | 0.306 |
| CGTGACGA | 0.00499 |

| Sequence | PBM E-score |
| --- | --- |
| CCAATGAA | -0.18 |
| CTTGAGTA | 0.0408 |
| ACACTATA | 0.152 |
| CCCTGCAC | -0.0585 |
| GACTCAAC | 0.42 |
| AGAATCAC | 0.228 |
| ACTACTAT | 0.325 |
| TCGACTCA | 0.349 |
| AGACTAAC | 0.0491 |
| ATGCCCTC | -0.0196 |
| AGCCGTCA | -0.0405 |
| GCGAACAC | -0.0481 |
| CAACATGA | 0.3 |
| AGCACAGG | 0.00375 |
| CTGACTTA | 0.187 |
| CTCACATA | 0.186 |
| CCCTTCTA | -0.218 |
| ACGGTAGT | 0.125 |
| CGATTCAG | 0.12 |
| ATGAAGCG | -0.136 |
| GAGTTAGA | -0.0441 |
| CGACTAAC | 0.303 |
| ATGAGATA | 0.134 |
| AATCATGT | 0.389 |
| ATGATTTA | 0.295 |

| Sequence | PBM E-score |
| --- | --- |
| ATGATTCC | 0.445 |
| CACTAATC | 0.19 |
| TTTATAAA | -0.0811 |
| CACAACGC | 0.134 |
| CACCCTGA | 0.245 |
| GGGAGTTA | -0.144 |
| CACACACC | 0.235 |
| GAGTGCCC | -0.0963 |
| CAACCGCA | 0.0762 |
| CAACCCGG | -0.116 |
| CTCCGGAC | 0.0766 |
| TACTACTA | 0.208 |
| AAGAGTCC | -0.149 |
| ATTAACTG | 0.224 |
| AACAGCAT | 0.0405 |
| CATATCGA | 0.292 |
| CCGAGTCA | 0.451 |
| CGAGTCGC | 0.34 |
| GAATCAGA | 0.319 |
